PubChem BioAssay (EPA / NIEHS)
Results filed as inconclusive are left out. Activity calls are given as the source filed them. Rule for the calls, unless noted: active = hit-call score of the fitted dose curve at least 0.9, where 1 is the maximum; inactive = score below 0.9.

Key:
[1] = ATG_DR4_LXR_CIS: Attagene CIS-FACTORIAL HepG2 Assay for human Liver X Receptor (LXR), DR4 submotif (AID 2282929); details: HepG2 Attagene DR4 cis-reporter, mRNA transcription; actives raise or lower the signal
Procedure, shortened: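 Measures endogenous transcription factor activity via a DR4-driven reporter transcript in human HepG2 cells. Compounds incubated 24 h; mRNA quantified by RT-PCR and capillary electrophoresis, analysed as gain or loss of signal versus DMSO.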

[2] = target: Hepatocyte nuclear factor 3-beta (Homo sapiens) (UniProt Q9Y261); assay: ATG_FoxA2_CIS: Attagene CIS-FACTORIAL HepG2 Assay for human Forkhead box A2 (FOXA2) (AID 2282942); details: HepG2 cis-reporter transcription factor activity, 24 h; actives raise or lower the signal
Procedure, shortened: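 In transiently transfected human HepG2 cells, promoter-driven reporter mRNA levels after 24 h chemical exposure are determined via RT-PCR with capillary electrophoresis. DMSO serves as baseline for bidirectional fitting.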

[3] = target: Hypoxia-inducible factor 1-alpha (Homo sapiens) (UniProt Q16665); assay: ATG_HIF1a_CIS: Attagene CIS-FACTORIAL HepG2 Assay for human Hypoxia Inducible Factor 1 (HIF1A) (AID 2282951); details: HepG2 Attagene cis-factorial HIF1a reporter transcription; actives raise or lower the signal
Procedure, shortened: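 In this multiplexed cell assay, HepG2 cells bearing transfected cis reporters are dosed for 24 h and reporter mRNA is read by RT-PCR plus capillary electrophoresis; signal increases and decreases are both scored against DMSO.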

[4] = target: Heat shock factor protein 1 (Homo sapiens) (UniProt Q00613); assay: ATG_HSE_CIS: Attagene CIS-FACTORIAL HepG2 Assay for human Heat Shock Transcription Factor 1 (HSE) (AID 2282953); details: HepG2 HSE cis-reporter, Attagene RNA transcription; actives raise or lower the signal
Procedure, shortened: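 Endogenous transcription factor activity in transiently transfected HepG2, read as reporter mRNA by RT-PCR with fluorescent capillary electrophoresis after 24 h. Gain or loss of signal fitted versus DMSO baseline.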

[5] = ATG_RORE_CIS: Attagene CIS-FACTORIAL HepG2 Assay for human RAR-related Orphan Receptor Element (RORE) (AID 2282959); details: HepG2 Attagene cis-factorial RORE reporter, mRNA; actives raise or lower the signal
Procedure, shortened: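 Fluorescence intensity of reporter-specific cDNA fragments, separated by capillary electrophoresis, gives the signal. Source: HepG2 liver cells transiently transfected with cis-element reporters and exposed 24 h; DMSO-normalized bidirectional fit.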

[6] = target: Signal transducer and activator of transcription 3 (Homo sapiens) (UniProt P40763); assay: ATG_STAT3_CIS: Attagene CIS-FACTORIAL HepG2 Assay for human Signal Transducer and Activator of Transcription 3 (STAT3) (AID 2282963); details: HepG2, Attagene cis-factorial STAT3 reporter transcription; actives raise or lower the signal
Procedure, shortened: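 HepG2, MRTU-transfected, 24 h dosing. RNA → RT → PCR → FAM label → HpaI → CE. Bidirectional fit vs DMSO.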

[7] = ATG_TCF_b_cat_CIS: Attagene CIS-FACTORIAL HepG2 Assay for human T-Cell-Factor with beta-catenin (TCF/b-cat) (AID 2282965); details: HepG2 TCF/beta-catenin cis-reporter transcription, actives raise or lower the signal
Procedure, shortened: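 In this cis-format system, transfected HepG2 cells report endogenous transcription factor activity. Readout after 24 h exposure is reporter transcript abundance from RT-PCR and capillary electrophoresis, analysed for gain or loss of signal versus DMSO.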

[8] = ATG_TAL_CIS: Attagene CIS-FACTORIAL HepG2 Assay for human TAL Basal Promoter (AID 2282966); details: HepG2 Attagene cis-factorial TAL promoter reporter; actives raise or lower the signal;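 note: background control endpoint measuring basal TAL promoter reporter mRNA not a specific factor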
Procedure, shortened: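 After 24 hours of chemical exposure, transfected HepG2 cells yielded RNA that was converted to 6-FAM-labelled, HpaI-digested reporter fragments for capillary electrophoresis. Values derive from bidirectional fitting against DMSO controls.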

[9] = ATG_TGFb_CIS: Attagene CIS-FACTORIAL HepG2 Assay for human Transforming Growth Factor (TGF) (AID 2282967); details: HepG2 Attagene CIS TGFb reporter, mRNA transcription; actives raise or lower the signal
Procedure, shortened: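 Endogenous TGFB1-linked transcription factor activity read as reporter mRNA via RT-PCR and capillary electrophoresis, 24 h after dosing transiently transfected HepG2 cells. Gain or loss of signal fitted relative to DMSO.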

[10] = ATG_VDRE_CIS: Attagene CIS-FACTORIAL HepG2 Assay for human Vitamin D Receptor Element (VDRE) (AID 2282968); details: HepG2 VDRE cis-reporter transcription, actives raise or lower the signal
Procedure, shortened: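 Steps: transfect HepG2 with multiple reporter transcription units; dose chemicals 24 h; isolate RNA; RT-PCR; label with 6-FAM primer extension; HpaI digest; capillary electrophoresis. Curves fitted both directions against DMSO.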

[11] = target: X-box-binding protein 1 (Homo sapiens) (UniProt P17861); assay: ATG_Xbp1_CIS: Attagene CIS-FACTORIAL HepG2 Assay for human X-box Binding Protein 1 (XBP1) (AID 2282972); details: HepG2 XBP1 cis-element reporter, Attagene multiplex; actives raise or lower the signal
Procedure, shortened: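 Human hepatoma HepG2, cis-element reporter system, 24 h treatment; mRNA quantified by RT-PCR/CE fluorescence; fit relative to DMSO.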

[12] = target: Transcriptional activator Myb (Homo sapiens) (UniProt P10242); assay: ATG_Myb_CIS: Attagene CIS-FACTORIAL HepG2 Assay for human Myeloblastosis (Myb) Proto-Oncogene Transcription Factor (AID 2282986); details: HepG2 Attagene CIS-FACTORIAL Myb reporter transcription; actives raise or lower the signal
Procedure, shortened: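 Fluorescence signals from capillary electrophoresis of RT-PCR-amplified reporter cDNA give the read-out. Cells: HepG2 transfected with multiple cis-regulated reporter units. Exposure lasts 24 hours; DMSO defines baseline for gain or loss of signal.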

[13] = target: Nuclear respiratory factor 1 (Homo sapiens) (UniProt Q16656); assay: ATG_NRF1_CIS: Attagene CIS-FACTORIAL HepG2 Assay for human Nuclear Respiratory Factor 1 (NRF1) Orphan Gene (AID 2282987); details: HepG2 NRF1 cis-element reporter, Attagene multiplex; actives raise or lower the signal
Procedure, shortened: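 Transcriptional reporter readout, one component of a 52-endpoint multiplexed HepG2 panel. Exposure 24 h; mRNA detected via RT-PCR and fluorescent capillary electrophoresis; fitting in both directions against DMSO.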

[14] = target: Myc proto-oncogene protein (Homo sapiens) (UniProt P01106); assay: ATG_Myc_CIS: Attagene CIS-FACTORIAL HepG2 Assay for human Myelocytomatosis (Myc) Proto-Oncogene Transcription Factor (AID 2282990); details: HepG2, Attagene cis-reporter transcription factor activity; actives raise or lower the signal
Procedure, shortened: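 DMSO-normalised, bidirectionally fitted reporter mRNA signal. HepG2 cells transfected with cis reporter constructs, treated 24 h; transcripts detected by RT-PCR, 6-FAM primer extension and CE.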

[15] = ATG_NRF2_ARE_CIS: Attagene CIS-FACTORIAL HepG2 Assay for human Nuclear Factor Erythroid 2 Related Factor 2 (NFR2) response to Antioxidant Response Elements (ARE) (AID 2282992); details: HepG2 Attagene ARE/NRF2 reporter, transcription factor activity; actives raise or lower the signal;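 for AC50: reporter mRNA level measured by RT-PCR and capillary electrophoresis fluorescence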
Procedure, shortened: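 Fluorescence intensity of reporter-specific cDNA fragments, separated by capillary electrophoresis, reflects mRNA induction in transfected HepG2 cells at 24 h. Activity is fitted bidirectionally, DMSO serving as baseline.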

[16] = ATG_Oct_MLP_CIS: Attagene CIS-FACTORIAL HepG2 Assay for human Octamer-Binding Transcription Factor (Oct) (AID 2282993); details: HepG2 Attagene cis-factorial Oct reporter, mRNA; actives raise or lower the signal
Procedure, shortened: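 Readout is reporter transcript level from RT-PCR with fluorescent primer extension and capillary electrophoresis, fitted in both directions against DMSO. Transfected HepG2 reporter units report endogenous factor activity after 24 h dosing.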

[17] = target: Cellular tumor antigen p53 (Homo sapiens) (UniProt P04637); assay: ATG_p53_CIS: Attagene CIS-FACTORIAL HepG2 Assay for human p53 Transcription Factor (AID 2282994); details: HepG2 p53 cis-element reporter, Attagene mRNA; actives raise or lower the signal
Procedure, shortened: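 Transiently transfected HepG2 (multiple cis reporter transcription units); exposure 24 h; reporter RNA via RT-PCR, 6-FAM extension, 2 h HpaI digest at 37 C, CE detection; DMSO baseline.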

[18] = target: Nuclear receptor subfamily 1 group I member 2 (Homo sapiens) (UniProt O75469); assay: ATG_PXR_TRANS: Attagene TRANS-FACTORIAL HepG2 Assay for human Pregnane X Receptor (PXR) (AID 2283008; active = hit-call score of the fitted dose curve at least 0.9, where 1 is the maximum)
Procedure, shortened: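 Transient HepG2 transfectants carrying multiplexed reporter transcription units; PXR activity read through a Gal4 chimera. 24 h exposure. RT-PCR/CE fluorescence; upward curve fit referenced to DMSO.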

[19] = ATG_AP_1_CIS: Attagene CIS-FACTORIAL HepG2 Assay for human Activator Protein 1 (AP-1) (AID 2282931); details: HepG2 Attagene cis-factorial AP-1 reporter mRNA; actives raise or lower the signal
Procedure, shortened: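 Bidirectional concentration-response fitting against DMSO controls. Underlying signal: reporter mRNA from cis-promoter constructs in transiently transfected HepG2, measured after 24 h by RT-PCR and capillary electrophoresis.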

[20] = ATG_XTT_Cytotoxicity: Cytotoxicity Assessment in the Attagene TRANS-FACTORIAL HepG2 Assay (AID 2283584; active = hit-call score of the fitted dose curve at least 0.9, where 1 is the maximum)
Procedure, shortened: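 Cells: human HepG2, transiently transfected with MRTU reporter constructs. Exposure 24 h. Readout: XTT, cell number. Baseline/neg ctrl DMSO; loss-of-signal scored.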

Transcriptional activator Myb (Homo sapiens), sequence (P10242 whole entry, looked up): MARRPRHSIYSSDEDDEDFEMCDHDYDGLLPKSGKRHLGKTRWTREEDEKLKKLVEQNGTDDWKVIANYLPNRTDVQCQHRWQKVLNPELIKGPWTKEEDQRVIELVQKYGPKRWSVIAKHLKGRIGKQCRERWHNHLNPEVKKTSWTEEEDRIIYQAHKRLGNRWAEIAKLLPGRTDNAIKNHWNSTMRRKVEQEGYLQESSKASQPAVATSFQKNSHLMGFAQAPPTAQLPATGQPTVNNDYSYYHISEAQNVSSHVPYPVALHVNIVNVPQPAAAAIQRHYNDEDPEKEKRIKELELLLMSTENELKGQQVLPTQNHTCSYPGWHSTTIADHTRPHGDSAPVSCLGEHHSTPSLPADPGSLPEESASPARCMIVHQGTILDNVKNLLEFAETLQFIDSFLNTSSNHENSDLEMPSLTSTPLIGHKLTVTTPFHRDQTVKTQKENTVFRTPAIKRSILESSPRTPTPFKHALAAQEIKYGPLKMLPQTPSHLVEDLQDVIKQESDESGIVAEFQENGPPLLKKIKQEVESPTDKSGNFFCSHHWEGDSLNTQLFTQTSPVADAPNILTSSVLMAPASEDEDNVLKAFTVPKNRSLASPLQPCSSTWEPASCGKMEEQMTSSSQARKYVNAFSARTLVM
Hypoxia-inducible factor 1-alpha (Homo sapiens), sequence (Q16665 whole entry, looked up): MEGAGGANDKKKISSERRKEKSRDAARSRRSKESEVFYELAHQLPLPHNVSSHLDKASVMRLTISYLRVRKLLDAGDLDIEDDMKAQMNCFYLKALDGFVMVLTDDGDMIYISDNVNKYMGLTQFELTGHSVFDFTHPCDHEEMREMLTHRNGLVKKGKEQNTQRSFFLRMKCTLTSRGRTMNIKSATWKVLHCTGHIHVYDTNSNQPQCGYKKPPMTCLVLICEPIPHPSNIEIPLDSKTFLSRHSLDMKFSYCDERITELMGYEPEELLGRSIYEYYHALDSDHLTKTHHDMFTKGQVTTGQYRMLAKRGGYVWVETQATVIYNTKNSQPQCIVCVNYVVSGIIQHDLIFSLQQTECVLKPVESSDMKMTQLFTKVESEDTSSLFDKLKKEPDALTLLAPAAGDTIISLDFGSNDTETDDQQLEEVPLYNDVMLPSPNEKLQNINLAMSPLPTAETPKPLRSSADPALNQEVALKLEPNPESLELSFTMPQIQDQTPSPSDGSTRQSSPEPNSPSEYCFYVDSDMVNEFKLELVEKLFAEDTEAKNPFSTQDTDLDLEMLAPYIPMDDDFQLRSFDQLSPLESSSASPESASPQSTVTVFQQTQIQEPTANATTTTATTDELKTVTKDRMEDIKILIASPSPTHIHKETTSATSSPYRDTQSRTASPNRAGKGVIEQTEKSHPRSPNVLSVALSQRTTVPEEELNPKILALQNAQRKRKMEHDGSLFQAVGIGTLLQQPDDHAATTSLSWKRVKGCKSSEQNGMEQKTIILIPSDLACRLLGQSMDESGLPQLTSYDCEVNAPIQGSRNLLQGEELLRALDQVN
X-box-binding protein 1 (Homo sapiens), sequence (P17861 whole entry, looked up): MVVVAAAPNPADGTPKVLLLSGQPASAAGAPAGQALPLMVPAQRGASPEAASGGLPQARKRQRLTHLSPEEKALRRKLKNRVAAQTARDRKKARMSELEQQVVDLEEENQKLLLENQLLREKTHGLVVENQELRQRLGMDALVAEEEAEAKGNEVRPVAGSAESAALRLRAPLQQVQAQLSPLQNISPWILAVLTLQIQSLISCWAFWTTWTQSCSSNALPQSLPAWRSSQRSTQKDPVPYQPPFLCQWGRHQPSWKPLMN
Nuclear receptor subfamily 1 group I member 2 (Homo sapiens), sequence (O75469 whole entry, looked up, the tested form may be a part): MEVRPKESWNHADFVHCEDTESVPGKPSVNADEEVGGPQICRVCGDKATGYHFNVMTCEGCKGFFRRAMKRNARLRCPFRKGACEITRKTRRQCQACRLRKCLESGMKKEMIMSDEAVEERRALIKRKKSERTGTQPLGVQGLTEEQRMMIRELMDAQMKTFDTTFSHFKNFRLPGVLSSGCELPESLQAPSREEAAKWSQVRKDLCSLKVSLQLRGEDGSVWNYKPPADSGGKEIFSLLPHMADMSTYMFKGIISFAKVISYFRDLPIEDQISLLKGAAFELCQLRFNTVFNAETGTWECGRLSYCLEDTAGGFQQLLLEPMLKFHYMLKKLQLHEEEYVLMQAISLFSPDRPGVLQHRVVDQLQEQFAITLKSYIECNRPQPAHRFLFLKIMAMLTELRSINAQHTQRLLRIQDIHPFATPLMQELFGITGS
Signal transducer and activator of transcription 3 (Homo sapiens), sequence (P40763 whole entry, looked up): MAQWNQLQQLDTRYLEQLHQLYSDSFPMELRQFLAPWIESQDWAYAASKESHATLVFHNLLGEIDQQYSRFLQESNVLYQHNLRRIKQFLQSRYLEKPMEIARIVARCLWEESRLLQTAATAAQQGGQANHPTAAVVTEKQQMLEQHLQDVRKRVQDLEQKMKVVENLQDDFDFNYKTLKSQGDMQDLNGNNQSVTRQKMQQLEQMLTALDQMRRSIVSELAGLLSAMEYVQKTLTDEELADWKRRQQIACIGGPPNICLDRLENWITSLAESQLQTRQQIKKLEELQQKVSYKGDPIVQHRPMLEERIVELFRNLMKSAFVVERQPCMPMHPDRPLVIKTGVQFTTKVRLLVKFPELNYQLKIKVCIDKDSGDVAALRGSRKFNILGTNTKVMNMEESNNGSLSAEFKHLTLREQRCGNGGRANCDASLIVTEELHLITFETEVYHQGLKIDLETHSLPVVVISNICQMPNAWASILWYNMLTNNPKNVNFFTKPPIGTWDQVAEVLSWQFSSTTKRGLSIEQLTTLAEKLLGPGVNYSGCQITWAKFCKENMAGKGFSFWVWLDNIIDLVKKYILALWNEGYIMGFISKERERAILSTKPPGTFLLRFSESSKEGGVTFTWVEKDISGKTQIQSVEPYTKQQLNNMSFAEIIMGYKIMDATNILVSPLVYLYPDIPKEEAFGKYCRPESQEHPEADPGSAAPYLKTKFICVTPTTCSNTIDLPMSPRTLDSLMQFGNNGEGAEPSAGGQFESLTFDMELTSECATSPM
Nuclear respiratory factor 1 (Homo sapiens), sequence (Q16656 whole entry, looked up): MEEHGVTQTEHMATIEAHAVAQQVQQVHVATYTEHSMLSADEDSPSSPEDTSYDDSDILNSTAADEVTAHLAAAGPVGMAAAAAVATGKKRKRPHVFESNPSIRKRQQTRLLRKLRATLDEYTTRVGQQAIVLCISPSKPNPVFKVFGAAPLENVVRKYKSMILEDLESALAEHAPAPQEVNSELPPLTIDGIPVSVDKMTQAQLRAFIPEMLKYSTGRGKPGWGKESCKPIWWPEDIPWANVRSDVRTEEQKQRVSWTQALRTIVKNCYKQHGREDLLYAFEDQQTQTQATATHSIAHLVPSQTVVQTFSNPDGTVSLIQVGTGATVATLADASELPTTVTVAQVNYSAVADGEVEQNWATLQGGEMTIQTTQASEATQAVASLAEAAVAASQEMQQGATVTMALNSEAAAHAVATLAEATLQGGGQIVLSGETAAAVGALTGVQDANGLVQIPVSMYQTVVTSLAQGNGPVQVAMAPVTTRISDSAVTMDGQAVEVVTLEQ
Hepatocyte nuclear factor 3-beta (Homo sapiens), sequence (Q9Y261 whole entry, looked up): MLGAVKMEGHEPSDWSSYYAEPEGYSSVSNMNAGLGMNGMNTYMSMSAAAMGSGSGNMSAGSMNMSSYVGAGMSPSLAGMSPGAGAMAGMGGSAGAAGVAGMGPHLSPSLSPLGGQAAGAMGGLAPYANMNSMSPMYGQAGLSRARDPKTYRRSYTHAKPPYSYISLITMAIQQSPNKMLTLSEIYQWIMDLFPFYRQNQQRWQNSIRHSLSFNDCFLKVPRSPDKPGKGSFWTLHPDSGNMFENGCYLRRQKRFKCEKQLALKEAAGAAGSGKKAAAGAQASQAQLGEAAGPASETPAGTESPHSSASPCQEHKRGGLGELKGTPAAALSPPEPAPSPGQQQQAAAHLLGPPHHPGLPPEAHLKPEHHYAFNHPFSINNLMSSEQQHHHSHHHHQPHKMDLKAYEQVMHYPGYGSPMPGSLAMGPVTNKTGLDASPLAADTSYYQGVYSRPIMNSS
Myc proto-oncogene protein (Homo sapiens), sequence (P01106 whole entry, looked up): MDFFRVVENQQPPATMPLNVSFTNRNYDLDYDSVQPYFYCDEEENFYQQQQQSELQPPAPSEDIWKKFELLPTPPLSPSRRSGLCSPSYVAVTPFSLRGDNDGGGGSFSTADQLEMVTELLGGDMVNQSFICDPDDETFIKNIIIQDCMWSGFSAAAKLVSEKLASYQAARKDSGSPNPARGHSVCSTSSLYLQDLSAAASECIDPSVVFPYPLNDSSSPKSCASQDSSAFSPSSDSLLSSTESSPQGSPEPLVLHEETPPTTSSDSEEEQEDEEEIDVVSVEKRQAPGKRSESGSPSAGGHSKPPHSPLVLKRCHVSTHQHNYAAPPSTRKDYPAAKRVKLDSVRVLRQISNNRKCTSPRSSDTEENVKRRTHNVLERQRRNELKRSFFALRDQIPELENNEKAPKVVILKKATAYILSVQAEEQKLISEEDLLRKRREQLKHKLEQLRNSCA
Heat shock factor protein 1 (Homo sapiens), sequence (Q00613 whole entry, looked up): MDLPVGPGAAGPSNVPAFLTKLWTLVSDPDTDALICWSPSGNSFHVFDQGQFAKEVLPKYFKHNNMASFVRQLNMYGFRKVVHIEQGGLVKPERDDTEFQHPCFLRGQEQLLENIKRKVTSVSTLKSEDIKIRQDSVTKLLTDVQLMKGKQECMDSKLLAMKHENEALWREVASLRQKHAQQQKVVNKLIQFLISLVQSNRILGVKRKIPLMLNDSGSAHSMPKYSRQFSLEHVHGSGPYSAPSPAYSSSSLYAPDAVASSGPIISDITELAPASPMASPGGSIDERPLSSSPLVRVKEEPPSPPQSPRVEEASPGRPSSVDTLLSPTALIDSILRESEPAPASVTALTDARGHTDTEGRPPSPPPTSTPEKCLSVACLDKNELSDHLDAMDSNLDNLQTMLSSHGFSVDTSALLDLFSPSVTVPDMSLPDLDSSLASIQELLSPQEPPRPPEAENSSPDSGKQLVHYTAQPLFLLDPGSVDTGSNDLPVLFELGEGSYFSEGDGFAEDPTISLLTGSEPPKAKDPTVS

CCO[Si](OCC)(OCC)c1ccccc1
outcome [1]: inactive
outcome [2]: inactive
outcome [3]: inactive
outcome [4]: inactive
outcome [5]: inactive
outcome [6]: inactive
outcome [7]: inactive
outcome [8]: inactive
outcome [9]: inactive
outcome [10]: inactive
outcome [11]: inactive
outcome [12]: inactive
outcome [13]: inactive
outcome [14]: inactive
outcome [15]: inactive
outcome [16]: inactive
outcome [17]: inactive
outcome [18]: inactive

CN(C)CCC(c1ccc(Cl)cc1)c1ccccn1 (centres undefined)
outcome [19]: inactive
outcome [4]: inactive
outcome [5]: inactive
outcome [6]: inactive
outcome [7]: inactive
outcome [8]: inactive
outcome [9]: inactive
outcome [11]: inactive
outcome [12]: inactive
outcome [13]: inactive
outcome [14]: inactive
outcome [15]: inactive
outcome [17]: inactive
outcome [18]: inactive
outcome [20]: inactive

Brc1ccc(Oc2ccc(Br)cc2)cc1
outcome [1]: inactive
outcome [2]: inactive
outcome [3]: inactive
outcome [4]: inactive
outcome [5]: inactive
outcome [6]: inactive
outcome [7]: inactive
outcome [8]: inactive
AC50 [9]: 100 µM (active)
outcome [10]: inactive
outcome [11]: inactive
outcome [12]: inactive
outcome [13]: inactive
outcome [14]: inactive
AC50 [15]: 66.4 µM (active)
outcome [16]: inactive
outcome [17]: inactive
AC50 [18]: 7.35 µM (active)

CC(O)(P(=O)(O)O)P(=O)(O)O
outcome [19]: inactive
outcome [2]: inactive
outcome [4]: inactive
outcome [6]: inactive
outcome [7]: inactive
outcome [8]: inactive
outcome [9]: inactive
outcome [11]: inactive
outcome [12]: inactive
outcome [13]: inactive
outcome [14]: inactive
outcome [15]: inactive
outcome [16]: inactive
outcome [20]: inactive

C[Si](C)(C)O[Si](C)(C)O[Si](C)(C)C
outcome [19]: inactive
outcome [2]: inactive
outcome [3]: inactive
outcome [4]: inactive
outcome [5]: inactive
outcome [6]: inactive
outcome [7]: inactive
outcome [8]: inactive
outcome [9]: inactive
outcome [10]: inactive
outcome [11]: inactive
outcome [12]: inactive
outcome [13]: inactive
outcome [14]: inactive
outcome [15]: inactive
outcome [16]: inactive
outcome [17]: inactive
outcome [18]: inactive
outcome [20]: inactive

O=C(O)c1ccccc1C(=O)O
outcome [19]: inactive
outcome [2]: inactive
outcome [3]: inactive
outcome [4]: inactive
outcome [5]: inactive
outcome [6]: inactive
outcome [7]: inactive
outcome [8]: inactive
outcome [9]: inactive
outcome [11]: inactive
outcome [12]: inactive
outcome [13]: inactive
outcome [14]: inactive
outcome [15]: inactive
outcome [16]: inactive
outcome [17]: inactive
outcome [20]: inactive

CCC(C)C1N=C(C)C(C)S1 (centres undefined)
outcome [19]: inactive
outcome [2]: inactive
outcome [3]: inactive
outcome [4]: inactive
outcome [5]: inactive
outcome [6]: inactive
outcome [7]: inactive
outcome [8]: inactive
outcome [9]: inactive
outcome [11]: inactive
outcome [12]: inactive
outcome [13]: inactive
outcome [14]: inactive
outcome [15]: inactive
outcome [16]: inactive
outcome [17]: inactive
AC50 [18]: 4.45 µM (active)
outcome [20]: inactive
